The full list was thinned out, with hits kept by preference.
RBX1-CUL1 inh – human ROC1-CUL1 E3 ligase inhibition; P62877+Q13616; in vitro K48 di-Ub FRET, acceptor:donor ratio, 45 min; inhibition, % at 10 µM; actives 0.6% (n = 140,000); AID 1347404; in the data active = inhibition above about 25%
Target sequence (P62877 whole entry, looked up): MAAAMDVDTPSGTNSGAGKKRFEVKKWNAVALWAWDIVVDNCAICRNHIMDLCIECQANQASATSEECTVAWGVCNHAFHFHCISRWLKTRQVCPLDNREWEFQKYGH
Target sequence (Q13616 whole entry, looked up): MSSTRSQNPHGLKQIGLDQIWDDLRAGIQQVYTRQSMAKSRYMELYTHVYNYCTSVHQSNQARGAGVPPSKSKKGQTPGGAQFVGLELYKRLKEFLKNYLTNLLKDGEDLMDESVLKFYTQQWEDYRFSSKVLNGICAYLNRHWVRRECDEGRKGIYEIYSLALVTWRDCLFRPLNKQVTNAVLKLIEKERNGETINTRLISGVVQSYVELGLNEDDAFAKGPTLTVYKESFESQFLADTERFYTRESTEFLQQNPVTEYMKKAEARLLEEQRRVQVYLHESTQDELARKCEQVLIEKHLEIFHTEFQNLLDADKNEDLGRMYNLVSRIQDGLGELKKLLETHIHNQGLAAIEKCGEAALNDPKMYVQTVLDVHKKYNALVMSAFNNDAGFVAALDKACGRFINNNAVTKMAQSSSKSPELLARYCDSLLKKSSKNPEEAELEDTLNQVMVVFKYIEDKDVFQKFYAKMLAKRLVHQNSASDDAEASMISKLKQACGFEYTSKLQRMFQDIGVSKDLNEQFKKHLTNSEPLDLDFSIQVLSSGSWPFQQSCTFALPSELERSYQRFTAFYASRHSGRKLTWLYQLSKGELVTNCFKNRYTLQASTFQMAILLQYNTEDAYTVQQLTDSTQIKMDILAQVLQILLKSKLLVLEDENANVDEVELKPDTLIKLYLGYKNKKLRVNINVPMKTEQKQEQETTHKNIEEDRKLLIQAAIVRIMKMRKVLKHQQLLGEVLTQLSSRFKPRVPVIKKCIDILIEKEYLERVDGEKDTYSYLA
Starred values were filed as active, the others as inactive.

SMILES	RBX1-CUL1 inh
COC(=O)c1ccc([C@@H]2Nc3c(OC)ccc(C)c3[C@@H]3C=CC[C@@H]32)cc1	4.4
O=C(CN1CCN(C2CCCCC2)C(=O)C1=O)Nc1ccc(Cl)cc1	-8.7
CCOc1ccc(N=C2S/C(=C\c3cc(C)n(-c4sc(C)c(C)c4C#N)c3C)C(=O)N2C2CCCCC2)cc1	-8.7
COc1ccc2c(c1)sc1nc(C)c(CCO)c(=O)n12	4.5
Cc1c(/C=C2\C(=N)N3N=C(C(F)(F)F)SC3=NC2=O)c2ccccc2n1Cc1ccc(F)cc1	4.5
O=C(O)c1ccc(N2N=C(c3ccccc3)/C(=C/c3ccccc3)C2=O)cc1	7.0
CC#CC(=O)N1CCC(n2nccc2NC(=O)CC(C)C)CC1	0.7
N#CC1C(=N)Oc2cc(O)c(C=Nc3cc(C(F)(F)F)ccc3Cl)cc2C1c1ccco1 (stereo not drawn)	85.2*
Cc1cc(OCC(=O)Nc2nccs2)ccc1Cl	1.2
O=C(COC(=O)c1ccc(C(O)c2ccccc2)cc1)c1ccccc1 (stereo not drawn)	32.3*
Cc1c(N2C(=O)/C(=C\c3ccc(C(C)C)cc3)SC2=S)c(=O)n(-c2ccccc2)n1C	-1.9
O=C1NN(c2ccc(I)cc2)C(=O)/C1=C/c1ccc(Cl)cc1	59.3*
O=C(CSc1ccc2nnc(-c3cccnc3)n2n1)NCc1scnc1-c1ccccc1	-0.8
CCCCCCSC1=C(C#N)C(=O)NC(c2ccc(OCc3ccccc3)cc2)S1 (stereo not drawn)	5.4
CCN=C1CC=CC=C(C(=O)/C=C/c2ccc(Cl)c(Cl)c2)C1=O	62.0*
CC(C)COc1ccccc1NC(=O)c1ccccc1	9.8
COc1ccc(N2C(=O)/C(=C/c3cc(C)n(-c4ccc(NC(C)=O)cc4)c3C)C(=O)NC2=S)cc1	7.3
CCOc1ccc(-c2nc(SCC(=O)c3ccccc3)n[nH]2)cc1	-2.5
O=C(O)c1cccc(N2C(=O)/C(=C/c3ccc4c(c3)OCO4)SC2=S)c1	-1.6
C/C(=N\NC(=O)c1cc(C(C)C)cc(C(C)C)c1O)c1ccco1	-2.1
O=C1NN(c2cccc(Cl)c2)C(=O)/C1=C/c1cccs1	11.7
O=C1NN(c2ccccc2)C(=O)/C1=C/c1ccccc1OCCCOc1ccccc1	9.5
CCN(CC)C1CCN(c2nncc(-c3ccc(OC)cc3)n2)C1 (stereo not drawn)	0.8
CCOc1cc(/C=C2\N=C(c3ccccc3)OC2=O)ccc1OCc1ccc(Cl)cc1	-2.5
O=C1NN(c2cc(Cl)cc(Cl)c2)C(=O)/C1=C\c1ccc(F)cc1	84.9*
SMILES	RBX1-CUL1 inh
COc1ccccc1NC(=O)c1cc(C)cc(C)c1	-0.9
CCC(c1ccccc1)c1n[nH]c2c1CN(C(=O)CN1CCOC1=O)CC2 (stereo not drawn)	-3.5
CC(C)(C)CN1CCCC(O)(CNCc2ccccn2)C1=O (stereo not drawn)	-6.6
Fc1ccc(-c2nnc3c(Cl)nc4ccccc4n23)cc1	10.9
C[n+]1c2ccccc2n2nc3c(cc21)c1cccc2cccc3c21	13.0
Cc1cccc(-n2cc(-c3ccnc(NCC4(CO)CCC4)n3)cn2)c1	15.2
O=C(O)c1ccnc(SCC(=O)c2ccccc2)c1	6.3
Clc1ccc(CNc2ccc(N3CCN(Cc4ccccc4)CC3)cc2)cc1	2.2
Cc1nonc1CN(C)Cc1nc(-c2cccs2)oc1C	-1.2
O=C1C(=NCc2ccccc2)C(Cl)C(=O)N1c1ccccc1 (stereo not drawn)	2.4
CSc1nc2nc3c(cc2c(=O)n1Cc1ccccc1)COC(C)(C)C3	0.9
CNC(=O)c1ccc(CN2CCCC2)cc1	6.3
CC1CCc2c(sc3nnn(Cc4cccc(C(=O)OC(C)C)c4)c(=O)c23)C1 (stereo not drawn)	-4.1
CC(C)(CC(=O)Nc1scc(-c2cccs2)c1C(=O)O)CC(=O)Nc1scc(-c2cccs2)c1C(=O)O	-2.9
O=C(CNC(=O)c1ccc(Cl)cc1)OCC(=O)c1ccc(F)cc1	-9.9
CC(C)OC(=O)c1ccc(Cn2nnc3sc4c(c3c2=O)CCCC4)cc1	44.1*
C=CCn1c(SCCC)nc2c1c(=O)[nH]c(=O)n2C	10.5
COc1cc(/C=C2/C(=O)N(c3ccccc3)N=C2C)ccc1OCc1ccc(F)cc1	10.2
CCOc1c(Cl)cc(C(=O)Nc2cccc(C(C)=O)c2)cc1Cl	1.2
CCOC(=O)c1c(C)sc(Sc2ccc(Cl)cc2N)c1OC(C)=O	-0.7
CCCC(=O)Nc1ccc(C)cc1C(=O)O	-0.3
CCc1ccc(S(=O)(=O)n2nnc3ccccc32)cc1	26.1*
C(/C=C/c1cccc2ccccc12)=C\c1ccccc1	-5.3
CC(C)(C)C(=O)Nc1ccccc1	6.3
COc1ccc(C(=O)N2CCCC2)c(OC2CCN(C(=O)C3CCCO3)CC2)c1 (stereo not drawn)	13.8
SMILES	RBX1-CUL1 inh
CCN=C1CC=CC=C(C(=O)/C=C/c2ccccc2OC)C1=O	86.5*
COc1ccc(Br)cc1/C=C1/C(=O)NN(c2cccc(Cl)c2)C1=O	89.4*
O=C1N=c2ccccc2=C1c1sc(Nc2ccc(O)cc2)nc1O	31.6*
COc1ccc(-c2cc(C(F)(F)F)n3nc(C(=O)N(C)c4ccc(OC(F)(F)F)cc4)cc3n2)cc1	0.1
CCOC(=O)c1cc(-c2ccc(C(c3c(C)[nH][nH]c3=O)c3c(C)[nH][nH]c3=O)o2)ccc1Cl	67.2*
Cc1cc(C)nc(NS(=O)(=O)c2ccc(NC(=O)c3ccc(Cl)cc3Cl)cc2)n1	-4.7
CCOc1ccc(N2CC(C)Cn3c2nc2c3c(=O)n(C)c(=O)n2C)cc1 (stereo not drawn)	0.4
COc1ccc(-c2cc(C(F)(F)F)n3nc(C(=O)NCc4ccco4)c(Br)c3n2)cc1	28.9*
O=C1NN(c2ccc(Cl)c(Cl)c2)C(=O)/C1=C/c1cccc([N+](=O)[O-])c1	8.9
O=c1/c(=C/c2ccccc2OCc2ccccc2Cl)sc2n1C(c1cccc(F)c1)C1=C(N=2)c2ccccc2CC1 (stereo not drawn)	3.5
COc1ccc(CCNC(=S)Nc2cc(Cl)ccc2Cl)cc1OC	-3.0
COc1cccc(S(=O)(=O)NCc2ccc(C(=O)N3CCCCC3)cc2)c1	1.8
CCc1nn2c(N)c(C=C3C=C(Cl)C(=O)C(Cl)=C3)c(=O)nc2s1	6.6
O=C1NN(c2cccc(Cl)c2)C(=O)/C1=C/c1ccc(Br)cc1	60.2*
Cc1cc(C)nc(NS(=O)(=O)c2ccc(NC(=O)COc3ccc(Cl)cc3C)cc2)n1	2.7
O=C1NN(c2cccc(Cl)c2)C(=O)/C1=C\c1cc(Br)ccc1O	3.2
O=[N+]([O-])c1ccc(N=Cc2cc3c(cc2[N+](=O)[O-])OCO3)c(Br)c1	7.4
CN(C)c1ccc(C2C(C(=O)c3ccccc3)C(=O)C(=O)N2c2ccc(Cl)cc2)cc1 (stereo not drawn)	-1.9
Cc1ccccc1OCC(=O)NC(C)C(=O)N/N=C\c1ccc2c(c1)n(C)c(=O)n2C (stereo not drawn)	8.7
Cc1ccc(C=Nc2ccc(-c3nc4ccc(C)cc4s3)cc2)cc1	-4.7
COc1ccc(/C=C(/S)C(=O)O)cc1	89.3*
Cc1ccc(Sc2c(C)nn(S(=O)(=O)c3c(C)cc(C)cc3C)c2C)cc1	3.9
O=C1CCCN1CC(=O)N1CCOC(CCCc2ccccc2)C1 (stereo not drawn)	5.4
O=C(O)c1cnn2c1NC(c1ccccc1)CC2C(F)(F)F (stereo not drawn)	-2.5
Oc1ccc(NCc2ccc(Br)cc2)cc1	75.8*
Cc1ccc(CNC(=O)C2CCN(C3NS(=O)(=O)C(c4ccc(C)c(C)c4)C3C)CC2)o1 (stereo not drawn)	-8.9
COc1ccc2c(c1)C=C1C(=CC(=O)CC1(C)C)O2	111.5*

Screening results: PubChem BioAssay, Pan Lab, Icahn School of Medicine at Mount Sinai
